Values joined by “and” are separate entries in the source; they are usually repeats but may differ in a detail not shown here. Identical values can stand only once. Some compounds were tested as several samples or in several runs, with calls that do not always agree. Active and inactive are the calls of the source. Rule for the calls: active = hit-call score of the fitted dose curve at least 0.9, where 1 is the maximum; inactive = score below 0.9.
Legend:
[1] = BSK_CASM3C_SRB: Viability Assessment in the BioMAP Diversity Plus: CASM3C Assay (AID 2283050); details: primary human coronary artery smooth muscle cells;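 note: cells exposed to compound for 24 h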
[2] = read-out: Thrombomodulin, THBD (gene 7056); test: BSK_CASM3C_Thrombomodulin: BioMAP Diversity Plus: CASM3C Assay for Thrombomodulin Biomarker Activity (AID 2283051); details: primary human coronary artery smooth muscle cells; actives raise or lower the signal;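 note: thrombomodulin protein level measured by ELISA 24 h after dosing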
[3] = read-out: Tissue Factor, F3 (gene 2152); test: BSK_CASM3C_TissueFactor: BioMAP Diversity Plus: CASM3C Assay for Tissue Factor Biomarker Activity (AID 2283052); details: primary human coronary artery smooth muscle cells; actives raise or lower the signal;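 note: cell surface tissue factor protein level read by ELISA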
[4] = read-out: Interferon-gamma inducible Protein 10 (IP10), CXCL10 (gene 3627); test: BSK_hDFCGF_IP10: BioMAP Diversity Plus: hDFCGF Assay for Interferon-gamma inducible Protein 10 (IP10) Biomarker Activity (AID 2283053); details: primary human foreskin fibroblasts; actives raise or lower the signal
In short: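 ELISA quantification of IP-10 after a 24 h chemical exposure of human dermal foreskin fibroblast primary cultures. Both increases and decreases versus DMSO fitted.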

[5] = read-out: Urokinase-type plasminogen activator receptor (uPAR), PLAUR (gene 5329); test: BSK_CASM3C_uPAR: BioMAP Diversity Plus: CASM3C Assay for Urokinase-type plasminogen activator receptor (uPAR) Biomarker Activity (AID 2283054); details: primary human coronary artery smooth muscle cells; actives raise or lower the signal;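 note: cell-surface uPAR protein level quantified by ELISA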
[6] = read-out: Vascular cell adhesion molecule 1 (VCAM1), VCAM1 (gene 7412); test: BSK_CASM3C_VCAM1: BioMAP Diversity Plus: CASM3C Assay for Vascular cell adhesion molecule 1 (VCAM1) Biomarker Activity (AID 2283055); details: primary human coronary artery smooth muscle cells; actives raise or lower the signal;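 note: VCAM-1 protein level quantified by ELISA on the cells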
[7] = read-out: Collagen III, COL3A1 (gene 1281); test: BSK_hDFCGF_CollagenIII: BioMAP Diversity Plus: hDFCGF Assay for Collagen III Biomarker Activity (AID 2283056); details: primary human foreskin fibroblasts; actives raise or lower the signal
In short: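 Cells: human foreskin fibroblasts, primary. Dosing followed by 24 h incubation, then ELISA for collagen III. Both increases and decreases scored relative to DMSO.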

[8] = read-out: Epidermal growth factor receptor (EGFR), EGFR (gene 1956); test: BSK_hDFCGF_EGFR: BioMAP Diversity Plus: hDFCGF Assay for Epidermal growth factor receptor (EGFR) Biomarker Activity (AID 2283057); details: primary human foreskin fibroblasts; actives raise or lower the signal
In short: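 EGFR levels by ELISA in human dermal fibroblast cultures, 24 h post-treatment, fitted bidirectionally versus DMSO. Parallel wells stained with sulforhodamine B to detect overt cytotoxicity.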

[9] = read-out: Interleukin-8 (IL8), CXCL8 (gene 3576); test: BSK_hDFCGF_IL8: BioMAP Diversity Plus: hDFCGF Assay for Interleukin-8 (IL8) Biomarker Activity (AID 2283058); details: primary human foreskin fibroblasts; actives raise or lower the signal
In short: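 IL-8 levels from compound-treated primary human fibroblasts were read by ELISA at 24 h, with DMSO serving as baseline for bidirectional fitting.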

[10] = BSK_hDFCGF_Proliferation: Cell Proliferation Assessment in the BioMAP Diversity Plus: hDFCGF Assay (AID 2283059); details: primary human foreskin fibroblasts;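 note: curves fitted for both rise and fall of signal versus DMSO baseline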
In short: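 This proliferation readout used SRB total-protein staining of human foreskin fibroblasts […], normalized to DMSO with bidirectional curve fitting.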

[11] = read-out: Macrophage colony-stimulating factor (MCSF), CSF1 (gene 1435); test: BSK_hDFCGF_MCSF: BioMAP Diversity Plus: hDFCGF Assay for Macrophage colony-stimulating factor (MCSF) Biomarker Activity (AID 2283060); details: primary human foreskin fibroblasts; actives raise or lower the signal
In short: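 M-CSF levels, determined by ELISA, are taken at 24 h after dosing human skin fibroblasts. Responses in either direction are fitted with DMSO serving as the baseline.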

[12] = BSK_hDFCGF_SRB: Viability Assessment in the BioMAP Diversity Plus: hDFCGF Assay (AID 2283061); details: primary human foreskin fibroblasts;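 note: cells exposed to compound for 24 h before the read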
In short: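 Cells were dosed with test chemical, cultured 24 h, fixed with 10% TCA, then stained with 0.1% SRB and read at 560 nm. The fibroblasts were human foreskin primary cells, and DMSO served as baseline.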

[13] = read-out: TIMP metallopeptidase inhibitor 1 (TIMP1), TIMP1 (gene 7076); test: BSK_hDFCGF_TIMP1: BioMAP Diversity Plus: hDFCGF Assay for TIMP metallopeptidase inhibitor 1 (TIMP1) Biomarker Activity (AID 2283062); details: primary human foreskin fibroblasts; actives raise or lower the signal
In short: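 Fibroblasts from human foreskin are treated with test chemical and harvested at 24 h. TIMP-1 is quantified by ELISA, and gain or loss of signal is scored against DMSO.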

[14] = read-out: Monokine induced gamma interferon (MIG), CXCL9 (gene 4283); test: BSK_hDFCGF_MIG: BioMAP Diversity Plus: hDFCGF Assay for Monokine induced gamma interferon (MIG) Biomarker Activity (AID 2283063); details: primary human foreskin fibroblasts; actives raise or lower the signal
In short: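 MIG signal, determined by ELISA, reflects 24 h chemical exposure of human skin primary fibroblasts. DMSO serves as negative control and baseline.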

[15] = read-out: Matrix Metallopeptidase 1 (MMP1), MMP1 (gene 4312); test: BSK_hDFCGF_MMP1: BioMAP Diversity Plus: hDFCGF Assay for Matrix Metallopeptidase 1 (MMP1) Biomarker Activity (AID 2283064); details: primary human foreskin fibroblasts; actives raise or lower the signal
In short: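 Human foreskin fibroblasts exposed to chemical for 24 h; MMP1 detected by ELISA, with DMSO as baseline for bidirectional fitting.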

[16] = read-out: Vascular cell adhesion molecule 1 (VCAM1), VCAM1 (gene 7412); test: BSK_hDFCGF_VCAM1: BioMAP Diversity Plus: hDFCGF Assay for Vascular cell adhesion molecule 1 (VCAM1) Biomarker Activity (AID 2283065); details: primary human foreskin fibroblasts; actives raise or lower the signal;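 for AC50: VCAM-1 protein level quantified by ELISA after 24 h chemical exposure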
In short: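 Cells are dosed, cultured for 24 h, then VCAM-1 is quantified by ELISA; signal increases and decreases are both fitted relative to DMSO.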

[17] = read-out: Plasminogen activator inhibitor-1 (PAI1), SERPINE1 (gene 5054); test: BSK_hDFCGF_PAI1: BioMAP Diversity Plus: hDFCGF Assay for Plasminogen activator inhibitor-1 (PAI1) Biomarker Activity (AID 2283066); details: primary human foreskin fibroblasts; actives raise or lower the signal
In short: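 PAI-1 levels in human dermal foreskin fibroblasts were quantified by ELISA 24 h after dosing, with gain or loss analysed against DMSO. Overt cytotoxicity was checked by sulforhodamine B total-protein staining in parallel cultures.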

[18] = read-out: Intercellular Adhesion Molecule 1 (ICAM1), ICAM1 (gene 3383); test: BSK_KF3CT_ICAM1: BioMAP Diversity Plus: KF3CT Assay for Intercellular Adhesion Molecule 1 (ICAM1) Biomarker Activity (AID 2283067); details: primary human keratinocytes with fibroblasts; actives raise or lower the signal
In short: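 Dose the keratinocyte/fibroblast co-culture, wait 24 h, measure ICAM-1 by ELISA, then fit increases or decreases against DMSO. Cytotoxicity is checked in parallel cultures by SRB total-protein staining.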

[19] = read-out: Interferon-gamma inducible Protein 10 (IP10), CXCL10 (gene 3627); test: BSK_KF3CT_IP10: BioMAP Diversity Plus: KF3CT Assay for Interferon-gamma inducible Protein 10 (IP10) Biomarker Activity (AID 2283068); details: primary human keratinocytes with fibroblasts; actives raise or lower the signal
In short: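 Signal is secreted/surface IP-10 by ELISA in a human primary skin co-culture of keratinocytes and foreskin fibroblasts, taken 24 h post-dosing; DMSO served as negative control.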

[20] = BSK_KF3CT_SRB: Viability Assessment in the BioMAP Diversity Plus: KF3CT Assay (AID 2283069); details: primary human keratinocytes with fibroblasts;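 note: fitted for both signal gain and loss against DMSO baseline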
In short: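 Overt cytotoxicity is assessed as total protein by sulforhodamine B staining in parallel human skin co-cultures at 24 h after dosing. DMSO serves as negative control and baseline.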

Measured: AC50

CCCN(CCC)c1c([N+](=O)[O-])cc(C(C)C)cc1[N+](=O)[O-]
inactive: [1] | [3] | [5] | [6] | [9] | [13] | [15] | [18] | [19]
active: [2] 20 µM | [4] 20 µM | [7] 9.07 µM | [8] 20 µM | [10] 13.3 µM | [11] 6.75 µM | [12] 13.9 µM | [14] 9.44 µM | [16] 14.3 µM | [17] 20 µM

O=P(OCC(Br)CBr)(OCC(Br)CBr)OCC(Br)CBr (stereo not given)
active: [19] 26.2 µM
not listed: [20]
inactive: all other assays above

C=CC(=O)OCC(F)(F)C(F)F
active: [1] 39.8 µM and 43.6 µM | [2] 37.3 µM and 24.9 µM | [4] 34.9 µM and 29.2 µM | [6] 23.9 µM and 21.1 µM | [7] 994 nM and 23.9 µM | [9] 49.8 µM and 48.3 µM | [10] 30 µM and 39.7 µM | [11] 22.8 µM and 23 µM | [13] 30 µM and 31.7 µM | [14] 36.7 µM and 38.4 µM | [15] 4.6 µM | [16] 20 µM and 11.1 µM
inactive: [3] | [5] | [8] | [12] | [15] | [17] | [18] | [19] | [20]

O=c1ssc(Cl)c1Cl
active: [1] 3.99 µM | [3] 6.61 µM | [4] 3.7 µM | [5] 6.83 µM | [6] 4.48 µM | [7] 8.15 µM | [8] 3.16 µM | [9] 13.1 µM | [10] 0.577 µM | [11] 3.29 µM | [12] 2.71 µM | [13] 2.65 µM | [14] 5.86 µM | [15] 4.13 µM | [16] 4 µM | [17] 4.05 µM | [18] 5.46 µM | [19] 7.06 µM
inactive: [2]

CCOP(=S)(OCC)SCSCC
not listed: [20]
inactive: all other assays above

Cc1ccc(N)cc1N
not listed: [20]
inactive: all other assays above

Nc1ccc([N+](=O)[O-])cc1Cl
active: [5] 0.0567 µM
not listed: [20]
inactive: all other assays above

Reference: PubChem BioAssay (EPA / NIEHS)
